Source: PubChem BioAssay (NCI)
This is part of a sample that, as a whole, favours compounds with a hit. Of some 79,000 tested, about 15% had one in any assay. Calls of active or inactive are those of the source. No stated cut-off is given here; in the data, active means growth inhibition above about 70%; inactive means the rest.

Experiments:
[1] = NCI Yeast Anticancer Drug Screen. Data for the rad50 strain (AID 155);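 further: 0% = growth of vehicle-only cultures of the same strain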; settings: S. cerevisiae rad50 strain growth inhibition, stronger effect = higher value
Outline: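 Relative growth inhibition (compound vs vehicle) was measured in yeast with a defined repair-gene alteration.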

[2] = NCI Yeast Anticancer Drug Screen. Data for the mec2-1 strain (AID 157); settings: S. cerevisiae mec2-1 strain, stronger effect = higher value
Outline: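 Strain: mec2-1 (DNA repair/cell cycle alteration). Compound exposure, then growth measured; inhibition expressed relative to vehicle.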

[3] = NCI Yeast Anticancer Drug Screen. Data for the sgs1 mgt1 strain (AID 161);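 further: 0% = growth of cultures given vehicle only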; settings: S. cerevisiae sgs1 mgt1 strain, stronger effect = higher value
Outline: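 Genetically altered yeast, compound exposure, growth inhibition relative to vehicle.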

[4] = NCI Yeast Anticancer Drug Screen. Data for the cln2 rad14 strain (AID 165);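 further: 0% = growth equal to vehicle treated cultures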; settings: S. cerevisiae cln2 rad14 strain, stronger effect = higher value
Outline: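 Compounds are applied to the cln2 rad14 yeast strain, and growth is then compared with that of vehicle-treated cultures to give inhibition.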

[5] = NCI Yeast Anticancer Drug Screen. Data for the bub3 strain (AID 167); settings: S. cerevisiae bub3 mutant strain, stronger effect = higher value
Outline: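 Screening used yeast with an engineered genetic alteration affecting cell cycle control. Compound-exposed cultures were compared with vehicle cultures, and reduced growth was taken as inhibition.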

[6] = NCI Yeast Anticancer Drug Screen. Data for the mlh1 rad18 strain (AID 175); settings: S. cerevisiae mlh1 rad18 strain growth inhibition, stronger effect = higher value
Outline: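 Read-out is yeast growth inhibition, calculated against vehicle-only controls. The compound was applied to a strain engineered with DNA damage repair alterations.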

[7] = at 5.0 µM (retest, dose inferred, filed as 0.5)
[8] = at 50.0 µM (retest, dose inferred, filed as 5.0)

Measured: growth inhibition

CC(=O)c1c(C)n(C)c2c1nnc1ccccc12
active: [1]; [8] 81% | [1]; at 50.0 µM 92.3%
inactive: [1]; [7] 53% | [2]; [7] 17% | [2]; [8] 50% | [2]; at 50.0 µM 36.9% | [3]; [7] 6% | [3]; [8] -2% | [3]; at 50.0 µM 22% | [4]; [7] 9% | [4]; [8] 31% | [4]; at 50.0 µM 59.4% | [5]; [7] 11% | [5]; [8] 48% | [5]; at 50.0 µM 27.1% | [6]; [7] 19% | [6]; [8] 56% | [6]; at 50.0 µM 68.4%

NNC(=S)NN/C=C(\C=Nc1ccccc1)[N+](=O)[O-]
active: [1]; [8] 80% | [2]; [8] 70% | [5]; at 50.0 µM 75.1% | [6]; [8] 86%
inactive: [1]; [7] 19% | [1]; at 50.0 µM 69.8% | [2]; [7] -29% | [2]; at 50.0 µM 68% | [3]; [7] 7% | [3]; [8] 62% | [3]; at 50.0 µM 65.5% | [4]; [7] -17% | [4]; [8] 57% | [4]; at 50.0 µM 57.5% | [5]; [7] -6% | [5]; [8] 64% | [6]; [7] -20% | [6]; at 50.0 µM 68.8%

Cc1c2ccccc2c(CSC(=N)N)c2ccccc12
inactive: [1]; [7] 47% | [2]; [7] 22% | [3]; [7] 9% | [4]; [7] 26% | [5]; [7] 7% | [6]; [7] 30%
active: [1]; [8] 99% | [1]; at 50.0 µM 99.5% | [2]; [8] 99% | [2]; at 50.0 µM 99.7% | [3]; [8] 98% | [3]; at 50.0 µM 99.5% | [4]; [8] 99% | [4]; at 50.0 µM 99.5% | [5]; [8] 99% | [5]; at 50.0 µM 99.4% | [6]; [8] 99% | [6]; at 50.0 µM 99.7%

Cn1c2ccccc2c2nnc(N/N=C/c3ccccn3)nc21
inactive: [1]; [7] 26% | [2]; [7] 21% | [3]; [7] 23% | [4]; [7] 8% | [5]; [7] 13% | [6]; [7] 22%
active: [1]; [8] 98% | [1]; at 50.0 µM 94.4% | [2]; [8] 97% | [2]; at 50.0 µM 96.5% | [3]; [8] 98% | [3]; at 50.0 µM 96.9% | [4]; [8] 97% | [4]; at 50.0 µM 96.2% | [5]; [8] 99% | [5]; at 50.0 µM 96.2% | [6]; [8] 98% | [6]; at 50.0 µM 96.4%

CCOC(=O)NCCCc1ccc2oc3ccccc3c2c1
active: [1]; [8] 97% | [1]; at 50.0 µM 81.6% | [2]; [8] 98% | [3]; [8] 97% | [3]; at 50.0 µM 90.8% | [4]; [8] 95% | [5]; [8] 98% | [6]; [8] 97%
inactive: [1]; [7] -1% | [2]; [7] -3% | [2]; at 50.0 µM 19.6% | [3]; [7] -3% | [4]; [7] 1% | [4]; at 50.0 µM -12.7% | [5]; [7] 9% | [5]; at 50.0 µM 19.8% | [6]; [7] -1% | [6]; at 50.0 µM 57.9%

CC1=C(C(=O)Nc2ccccc2C)C(c2ccc(Cl)c(Cl)c2)C(C(=O)Nc2ccccc2C)=C(C)N1
active: [1]; at 50.0 µM 84% | [2]; at 50.0 µM 76.3% | [3]; at 50.0 µM 79.4% | [4]; at 50.0 µM 78.5% | [5]; at 50.0 µM 82% | [6]; at 50.0 µM 77.1%
inactive: [1]; [7] 5% | [1]; [8] 5% | [2]; [7] 2% | [2]; [8] 2% | [3]; [7] -5% | [3]; [8] -5% | [4]; [7] 8% | [4]; [8] 8% | [5]; [7] -19% | [5]; [8] -19% | [6]; [7] 8% | [6]; [8] 8%

Clc1ccc2c(NCCCCCCNc3ccnc4cc(Cl)ccc34)ccnc2c1
inactive: [1]; [7] 2% | [1]; at 50.0 µM 65.9% | [2]; [7] -3% | [3]; [7] -10% | [4]; [7] -2% | [5]; [7] -11% | [6]; [7] 12%
active: [1]; [8] 90% | [2]; [8] 98% | [2]; at 50.0 µM 92.4% | [3]; [8] 95% | [3]; at 50.0 µM 87.5% | [4]; [8] 75% | [4]; at 50.0 µM 72.4% | [5]; [8] 92% | [5]; at 50.0 µM 81.1% | [6]; [8] 97% | [6]; at 50.0 µM 95.8%

COCC1C(=O)c2cc3c(cc2C12C=CC1(C=C2)OCCO1)OCO3 (stereo not given)
inactive: [1]; [7] 36% | [1]; [8] 7% | [2]; [7] 15% | [2]; [8] -7% | [3]; [7] 35% | [3]; [8] -2% | [4]; [7] 9% | [4]; [8] 20% | [5]; [7] 40% | [5]; [8] -7% | [6]; [7] 50% | [6]; [8] -14%
active: [1]; at 50.0 µM 86% | [2]; at 50.0 µM 91.8% | [3]; at 50.0 µM 92.8% | [4]; at 50.0 µM 90.2% | [5]; at 50.0 µM 91.1% | [6]; at 50.0 µM 88.2%

CC(C)/C(Cl)=N\OC(=O)Nc1ccc(S(N)(=O)=O)cc1
inactive: [1]; [7] 15% | [1]; [8] 30% | [1]; at 50.0 µM 12.7% | [2]; [7] 26% | [2]; [8] 28% | [2]; at 50.0 µM 18.8% | [3]; [7] 2% | [3]; [8] -23% | [3]; at 50.0 µM 68% | [4]; [7] 21% | [4]; [8] 33% | [4]; at 50.0 µM 45% | [5]; [7] 7% | [5]; [8] 26% | [6]; [7] 22% | [6]; [8] 38% | [6]; at 50.0 µM -38.8%
active: [5]; at 50.0 µM 77.2%

COc1cc(NS(C)(=O)=O)ccc1Nc1c2ccccc2nc2ccccc12
inactive: [1]; [7] 67% | [2]; [7] -5% | [2]; [8] 57% | [2]; at 50.0 µM 42.5% | [3]; [7] 9% | [3]; [8] 44% | [3]; at 50.0 µM 37.2% | [4]; [7] 15% | [4]; [8] 32% | [4]; at 50.0 µM 20.8% | [5]; [7] 14% | [5]; [8] 24% | [5]; at 50.0 µM 11.1% | [6]; [7] 9% | [6]; [8] 38% | [6]; at 50.0 µM 32.9%
active: [1]; [8] 85% | [1]; at 50.0 µM 83.5%
